Structures are written as SMILES.

As for `COc1cc(-c2cncc(-c3cnn(C4CCNCC4)c3)c2)cc(OC)c1OC` [K05908], the Kinases covered entry in the assay with TGFBR1 is reported as “TGFBR1”.

As for `Cc1ccc(-c2cc(-c3c[nH]nc3-c3ccccn3)ccn2)cc1` [GW684088], in the assay on TGFBR1, the Kinases covered result is given as “TGFBR1”.

Take `CCn1cc(-c2ccnc3[nH]c(-c4cccc(CN(C)C)c4)cc23)c(-c2ccc(NC(=O)N(C)C)cc2)n1` [GSK1070916]: the Kinases covered entry in the assay with TIE2 is “TIE2”.

As for `CCS(=O)(=O)c1ccc(OC)c(Nc2ncc(-c3cccc(OC)c3)o2)c1` [GW580509X], the Kinases covered result with TNK1 was “TNK1”.

As for `COc1cc(N2CCN(C)CC2)ccc1Nc1ncc2c(n1)N(C)c1ccccc1C(=O)N2` [XMD8-87], the Kinases covered result in the assay with TNK2 was “TNK2”.

With `CNS(=O)(=O)c1ccc(N(C)C)c(Nc2ncnc3cc(OC)c(OC)cc23)c1` [GSK114], the Kinases covered result in the assay on TNNI3K was “TNNI3K”.

For the compound `CC(=O)c1c(C)c2cnc(Nc3ccc(N4CCNCC4)cn3)nc2n(C2CCCC2)c1=O` [PFE-PKIS 32], the Kinases covered entry in the assay with TTK is “TTK”.

`CCS(=O)(=O)c1ccc(OC)c(Nc2ncc(-c3cccc(F)c3)o2)c1` [GW621970X]: in the assay on YES, the Kinases covered entry is reported as “YES”.

Values taken from PMC7826789 (International Journal of Molecular Sciences, 2021).
